From PubChem BioAssay
KB-3-1 tox: kills parental KB-3-1 adenocarcinoma cells. KB-3-1 viability, CellTiter-Glo ATP luminescence, 72 h. Potency, µM (highest dose often 46.1 µM), usual class: cytotoxic. actives 1.4% (n = 400,000). AID 1347075; note: nearly all actives have a fitted effect of over 60% in size
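Using CellTiter-Glo luminescence, growth of non-resistant KB-3-1 adenocarcinoma cells is assessed 72 h after pin-tool compound addition at 37 °C. Normalized responses across the concentration series yield fitted curves.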
KB-V1 cytotox: KB-V1 MDR subline cytotoxicity; KB-V1 MDR cells viability, CellTiter-Glo, 72 h; Potency, µM (series often up to 46.1 µM), most hits filed as cytotoxic; actives 3.4% (n = 400,000); note: nearly all actives have a fitted effect of over 60% in size
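KB-V1, DMEM (no phenol red) + 10% FBS; cpd pin-transferred, titration series; 72 h, 37 degrees C; CellTiter-Glo, luminescence. Data normalized, curve-fit.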
SW480 rerep: inducers of DNA re-replication in SW480 colon cancer cells; SW480 DNA re-replication, Hoechst DNA content imaging, 48 h; Potency, µM (highest dose often 46.1 µM), usual class: activators; actives 1.8% (n = 340,000); note: nearly all actives have a fitted effect of over 55% in size
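250 cells/well; 23 nL cpd via pin tool; 48 hr, 37 C, 5% CO2; Hoechst 40 min; imager read of total nuclear intensity, ex 405/em 500-530 nm.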
MCF10A rereplic: induces DNA re-replication in MCF 10a normal breast cells. MCF 10A DNA re-replication, Hoechst nuclear intensity, 48 h. Potency, µM (titrated, usually from 46.1 µM), hits mostly activators. actives 2.9% (n = 350,000). AID 624296; note: nearly all actives have a fitted effect of over 50% in size
KCNH2 3.1 block: KCNH2 3.1 (human) potassium channel inhibition | activity change, % (tested at about 1.8 µM) | actives 0.95% (n = 340,000) | U2OS KCNH2 3.1, thallium flux FluxOr; active compounds read low | AID 720553;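 active = maximum activity change below -70%; inconclusive = maximum activity change from -70% to -50%; inactive = maximum activity change above -50%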;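 note: thallium influx rate constant from kinetic fluorescence after stimulation buffer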
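Normalized rate constant (relative to positive and negative DMSO controls) derived from a 2 min kinetic fluorescence read after stimulation; U2OS cells expressing the 3.1 isoform via virus at 1.77 x 10^8 /mL.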
hERG WT inh: inhibitors of human wildtype KCNH2 potassium channel. U2OS, BacMam KCNH2, thallium flux FluxOr; active compounds read low. activity change, % at 1.84 µM. Q12809. actives 0.37% (n = 340,000);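 active = maximum activity change below -70%; inconclusive = maximum activity change between -70% and -50%; inactive = maximum activity change above -50%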
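U2OS cells transduced with wild-type KCNH2 virus are loaded with FluxOr dye for 45 min, and thallium flux is measured in kinetic reads before and after stimulation buffer. Rate constants are normalized to DMSO controls.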
Each line names hits and unclear results; the compound was inactive in the other large screens; ! = a repeat was not active. Hits are enriched below; roughly 7.6% of the tested compounds scored in any of these assays. Unless noted, calls come from the whole dose curve; as a rule, active = well fitted curve in the direction sought with a large enough effect; inconclusive = small, poorly fitted or top-dose-only effect, or another doubt; inactive = no such curve, though single readings can be large; an effect the other way counts as inactive or inconclusive.

Cc1cccc(SCC(=O)Nc2ccccc2[N+](=O)[O-])c1	none
COc1ccc(N=C2NN=C(c3c(C)[nH]c4ccccc34)CS2)cc1	KB-3-1 tox inconclusive, SW480 rerep inconclusive, MCF10A rereplic 18.4µM
CCOc1ccccc1NC(=O)C1CCN(C(=O)c2cccs2)CC1	none
COc1cc2c(OC(C)=O)c3c(c(-c4ccc5c(c4)OCO5)c2cc1OC)C(=O)OC3	KB-3-1 tox 3.26µM!, KB-V1 cytotox inconclusive, MCF10A rereplic inconclusive
O=C(Nc1ccccc1Cl)c1ccc(=O)[nH]n1	KB-3-1 tox 7.3µM, KB-V1 cytotox 8.2µM, SW480 rerep inconclusive
COc1ccccc1OCC(=O)NCC(c1cccs1)N1CCOCC1 (stereo not drawn)	none (no result: KB-3-1 tox, KB-V1 cytotox)
CCCCCn1c(CN2CCCCC2C)nc2c1c(=O)n(C)c(=O)n2C (stereo not drawn)	KB-V1 cytotox 4.61µM, MCF10A rereplic inconclusive
Brc1ccc2ncnc(NCc3ccccc3)c2c1	KB-3-1 tox 12µM, KB-V1 cytotox inconclusive, MCF10A rereplic inconclusive
O=C(O)c1ccc(CNS(=O)(=O)c2ccc(Oc3ccccc3Cl)cc2)cc1	SW480 rerep 0.16µM, MCF10A rereplic inconclusive
Cc1cc(C)n2nc(SCc3nnc(SCc4ccccc4)s3)nc2n1	KB-V1 cytotox 13µM
O=C(O)CCNC1C=CS(=O)(=O)C1 (stereo not drawn)	none
COc1ccc(OC(C)C(=O)NCc2nc(-c3cccc(C)c3)no2)cc1 (stereo not drawn)	none (no result: SW480 rerep, MCF10A rereplic, KCNH2 3.1 block, hERG WT inh)
c1ccc(CSc2nnc(NC3CCCCC3)s2)cc1	none (no result: SW480 rerep, MCF10A rereplic)
O=C(CCC1CCCCC1)N1CCN(Cc2ccc3c(c2)OCO3)CC1	KB-3-1 tox inconclusive, KB-V1 cytotox 23µM
Nc1cc2nsnc2cc1Br	SW480 rerep 18µM, MCF10A rereplic inconclusive
Cc1ccc(-c2nn(-c3ccccc3)cc2NC(=O)CCl)cc1	KB-3-1 tox 8.2µM, KB-V1 cytotox inconclusive, SW480 rerep 18µM, MCF10A rereplic inconclusive
O=C1OCCC1Sc1nnc(-c2cccnc2)n1-c1ccccc1F (stereo not drawn)	KB-V1 cytotox inconclusive
CCCCn1c(O)c2n(c1=O)Cc1ccccc1N=C2c1ccccc1	none (no result: SW480 rerep, MCF10A rereplic, KCNH2 3.1 block, hERG WT inh)
O=c1oc2ccccc2cc1-c1csc(Nc2nc3c(F)cccc3s2)n1	KB-3-1 tox 16µM, KB-V1 cytotox inconclusive, MCF10A rereplic 5.8µM (no result: SW480 rerep)
Cc1ccnc(NC(=O)Cc2ccc([N+](=O)[O-])cc2)c1	KB-V1 cytotox inconclusive
O=C(NN=C1c2ccccc2-c2ccccc21)c1ccccn1	KB-V1 cytotox 5.17µM, SW480 rerep inconclusive
COc1cc(SC)ccc1C(=O)NCc1ccc(C)cc1	none
FC(F)(F)c1cccc(N2CCN(C3CC4CCC3C4)CC2)c1 (stereo not drawn)	KB-V1 cytotox inconclusive, SW480 rerep inconclusive, MCF10A rereplic inconclusive
COC(=O)c1ccccc1NC(=O)c1c(Br)cnn1C	KB-V1 cytotox inconclusive
CCCNC(=O)c1noc2c1CCc1ccccc1-2	none
C=CC[C@H](CC(=O)OC(C)(C)C)C(=O)OC[C@H]1CCCN1C(=O)[C@@H](CC=C)CC(=O)N(CCO)Cc1ccccc1	none
CC(OC(=O)c1ccccc1OCCOc1ccccc1)C(=O)Nc1ccc(Br)cc1 (stereo not drawn)	none (no result: SW480 rerep, MCF10A rereplic, KCNH2 3.1 block, hERG WT inh)
Cc1ccc(N(CC(=O)NCc2ccco2)C(=O)CCC(=O)Nc2nccs2)c(C)c1	none
CCC(C)CCN1C(Nc2ccccc2)=NC[C@@H]1Cc1ccccc1 (stereo partly drawn)	KB-V1 cytotox inconclusive
COc1ccc(SCc2cc(=O)c3cc(Cl)ccc3[nH]2)cc1	none (no result: SW480 rerep, MCF10A rereplic, KCNH2 3.1 block, hERG WT inh)
COc1ccc(-c2nc3scc(CCNC(=O)Cc4ccc(F)cc4)n3n2)cc1	KB-3-1 tox inconclusive (no result: SW480 rerep, MCF10A rereplic, KCNH2 3.1 block, hERG WT inh)
O=c1c2ccccc2nc(SCc2cccc(F)c2)n1-c1cccc(S(=O)(=O)N2CCCC2)c1	KB-V1 cytotox 3.3µM
CCc1cccc(NS(=O)(=O)c2ccc3c(c2)N(C)CCO3)c1	KB-V1 cytotox inconclusive
CCOC(=O)c1sc2ncn(CC(=O)Nc3cc(Cl)ccc3C)c(=O)c2c1C	none (no result: SW480 rerep, MCF10A rereplic, KCNH2 3.1 block, hERG WT inh)
COc1ccc2[nH]c3c(c2c1)CCN1C(=O)N([C@@H](C)C(=O)NCCc2ccc(F)cc2)C(=O)[C@]31C	KB-3-1 tox 12µM, KB-V1 cytotox inconclusive, SW480 rerep inconclusive, MCF10A rereplic inconclusive
Cc1cccc(NC(=O)c2cccc(S(=O)(=O)N(C)c3ccccc3)c2)n1	KB-V1 cytotox 7.3µM
COc1ccc(-c2cc(-c3cccs3)nc(OC)c2C#N)cc1OC	KB-3-1 tox inconclusive, KB-V1 cytotox 4.61µM, SW480 rerep inconclusive, MCF10A rereplic 6.51µM
O=S(=O)(Nc1nc2ccccc2nc1Cl)c1cccc(C(F)(F)F)c1	MCF10A rereplic 16µM
CC1CCCC(NC(=S)NC(=O)c2ccco2)C1C (stereo not drawn)	KB-V1 cytotox 18.4µM
Cc1cccc(NC(=O)CSc2nnc([C@@H]3CCCN3C(=O)OC(C)(C)C)o2)c1C	KB-3-1 tox 21µM, KB-V1 cytotox inconclusive
COC(=O)[C@@]12C[C@@H](CC(=O)N3CCN(C(=O)C4CC4)CC3)C(=O)N(Cc3cccc4ccccc34)C1=CCC(C)(C)C2	KB-V1 cytotox inconclusive (no result: SW480 rerep, MCF10A rereplic, KCNH2 3.1 block, hERG WT inh)
CC(C)(C)c1nnc(NC(=O)CCS(=O)(=O)c2ccccc2)s1	SW480 rerep inconclusive, MCF10A rereplic inconclusive
COc1ccc(CNCC(O)(c2ccccc2)c2ccc(Cl)cc2)cc1 (stereo not drawn)	KB-3-1 tox inconclusive, KB-V1 cytotox 13µM, SW480 rerep inconclusive, KCNH2 3.1 block -72
COc1ccc(C=CC(=O)c2ccc(OCc3ccccc3)c(OC)c2)cc1OC	KB-V1 cytotox inconclusive (no result: SW480 rerep, MCF10A rereplic)
CN(CCc1ccccn1)C(=O)CCC1CCCN(C(=O)c2ccsc2)C1 (stereo not drawn)	none
COc1cccc(CC(=O)OCC(=O)NC(=O)c2ccc(OC(F)F)cc2)c1	none
CCN(CCCNC(=O)c1cc2c(=O)[nH]c3ccc(C)cc3c2s1)Cc1ccccc1	none (no result: SW480 rerep, MCF10A rereplic, KCNH2 3.1 block, hERG WT inh)
N#Cc1cnn(-c2nc(SCc3ccccc3)nc3sc4c(c23)CCCC4)c1N	KB-V1 cytotox 21µM
COc1ccc(-c2cc(C(F)F)nc(-n3nc(C)cc3C)n2)cc1	KB-V1 cytotox 23µM
Nc1nc(SCC(=O)c2c(N)n(Cc3ccccc3)c(=O)[nH]c2=O)n[nH]1	hERG WT inh -104.8
CCOCCCn1c(SCC(=O)/C(C#N)=C(\C)N)nc2ccccc2c1=O	KB-V1 cytotox 8.2µM
CN1C2CCC1/C(=C\c1ccccc1)C(=O)/C2=C\c1ccccc1	KB-3-1 tox 7.3µM, SW480 rerep inconclusive, MCF10A rereplic inconclusive
Cc1ccc(COc2ccc(CNCCCN3CCCCCC3=O)cc2)cc1	KB-3-1 tox inconclusive, SW480 rerep 18µM, MCF10A rereplic inconclusive
COc1cc(CNC(=O)c2cccc(COc3ccc(Cl)cc3)c2)cc(OC)c1	KB-3-1 tox inconclusive, KB-V1 cytotox inconclusive
